Measured values taken from PubChem BioAssay.
Active and inactive are the calls of the source. Unless noted, no rule for the calls is given here.

How the values were obtained:
[1] = HepG2 liver cancer cell viability effects, profiling panel, resazurin fluorescence, 24 h, PK04 Diversity Set (AID 1172); details: higher = more signal
[2] = basal S. cerevisiae growth modulation, no modifier, primary screen, OD600, strain BY4716, 24 h, basal condition (AID 1173); details: OD600, 24 h, higher = more signal, called active from +8 up or from −8 down
[3] = MM1S myeloma cell viability, profiling panel, resazurin fluorescence, basal, 24 h, PK04 Diversity Set (AID 1174); details: higher = more signal, called active from +8 up or from −8 down;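 also: MM1S multiple myeloma cell line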
[4] = target: Dihydroorotate dehydrogenase (quinone), mitochondrial (Plasmodium falciparum (isolate 3D7)) (UniProt Q08210); assay: PfDHODH enzyme inhibitors, primary screen, biochemical, C-terminal His tag, absorbance 600 nm (AID 1175); details: DCIP absorbance 600 nm, higher = more signal, called active from +8 up or from −8 down;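 also: recombinant parasite enzyme with a five histidine tag at its C terminus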
Chain of Dihydroorotate dehydrogenase (quinone), mitochondrial (Plasmodium falciparum (isolate 3D7)) (Q08210 whole entry, looked up): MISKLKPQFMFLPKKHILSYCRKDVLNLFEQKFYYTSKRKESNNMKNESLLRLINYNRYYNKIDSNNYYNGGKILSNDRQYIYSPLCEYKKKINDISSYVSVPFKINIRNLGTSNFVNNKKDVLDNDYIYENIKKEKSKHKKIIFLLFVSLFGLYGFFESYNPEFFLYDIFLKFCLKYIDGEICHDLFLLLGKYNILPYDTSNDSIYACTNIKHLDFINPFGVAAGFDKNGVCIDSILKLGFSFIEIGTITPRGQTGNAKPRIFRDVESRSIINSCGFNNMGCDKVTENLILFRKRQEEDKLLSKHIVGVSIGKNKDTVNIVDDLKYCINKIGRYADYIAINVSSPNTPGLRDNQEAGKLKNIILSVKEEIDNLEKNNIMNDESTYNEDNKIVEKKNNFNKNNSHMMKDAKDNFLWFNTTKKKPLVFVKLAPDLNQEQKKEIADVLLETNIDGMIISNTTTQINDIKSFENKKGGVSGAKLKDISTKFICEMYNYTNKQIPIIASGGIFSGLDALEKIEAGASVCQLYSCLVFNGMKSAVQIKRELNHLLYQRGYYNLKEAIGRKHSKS

[5] = P. aeruginosa biofilm formation inhibitors, primary screen, strain PAO1, LB-PBS medium, absorbance 600 nm (AID 1176); details: P. aeruginosa PAO1 growth/biofilm, A600, 12 h; higher = more signal
[6] = S. cerevisiae RM11-1a growth modifiers, primary screen, strain RM11-1a, OD600, basal, 24 h (AID 1177); details: OD600, 24 h, higher = more signal, called active from +8 up or from −8 down;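 also: cultures grown under basal conditions with no added stressor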
[7] = E. coli acrAB mutant growth effects, primary screen, E. coli filamentation inducers, strain DRC39, OD650, 24 h (AID 1178); details: higher = more signal, called active from +8 up or from −8 down;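 also: growth measured as culture turbidity by optical density at 650 nm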
[8] = E. coli acrAB mutant growth effects, primary screen, E. coli filamentation inducers, strain DRC39, OD650, 48 h (AID 1179);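 also: screen aims at cell division blockers that make cells filament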; details: E. coli DRC39 delta-acrAB growth, higher = more signal, called active from +8 up or from −8 down
[9] = RPMI8226 myeloma cell viability, profiling panel, resazurin fluorescence, basal, 24 h, PK04 Diversity Set (AID 1180); details: higher = more signal;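 also: RPMI8826 multiple myeloma cell line at 5000 cells per well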
[10] = target: E3 ubiquitin-protein ligase XIAP (Homo sapiens) (UniProt P98170); assay: XIAP binders, primary screen, biophysical, small-molecule microarray, fluorescence 635 nm (AID 1181); details: small-molecule microarray binding, higher = more signal;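 also: score merges 667 nm emission and signal to noise over triplicate slides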
Chain of E3 ubiquitin-protein ligase XIAP (Homo sapiens) (P98170 whole entry, looked up): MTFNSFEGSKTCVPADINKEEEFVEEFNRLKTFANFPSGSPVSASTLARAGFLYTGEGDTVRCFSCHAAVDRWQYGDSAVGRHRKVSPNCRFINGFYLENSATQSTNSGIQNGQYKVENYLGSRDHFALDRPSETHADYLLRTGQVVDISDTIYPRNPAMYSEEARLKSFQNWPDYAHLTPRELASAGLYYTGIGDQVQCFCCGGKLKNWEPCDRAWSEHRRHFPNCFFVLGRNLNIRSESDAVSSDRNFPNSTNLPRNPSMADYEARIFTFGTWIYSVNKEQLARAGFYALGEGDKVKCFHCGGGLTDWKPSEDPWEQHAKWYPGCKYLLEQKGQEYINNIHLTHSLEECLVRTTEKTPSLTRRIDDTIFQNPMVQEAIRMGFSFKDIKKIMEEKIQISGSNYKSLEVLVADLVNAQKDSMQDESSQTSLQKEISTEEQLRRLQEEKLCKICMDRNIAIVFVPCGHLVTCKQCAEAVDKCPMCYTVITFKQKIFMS

[11] = tested on: XIP peptide (Xip251-270) binding; assay: small-molecule binders of XIP peptide, primary screen, biochemical, small-molecule microarray, fluorescence 635/667 nm, 0.1 µg/mL protein (AID 1182); details: fluorescent protein binding, 635 nm, higher = more signal, called active from +8 up or from −8 down
XIP peptide (Xip251-270) = assay: small-molecule binders of XIP peptide, primary screen, biochemical, small-molecule microarray, fluorescence 635/667 nm, 0.5 µg/mL protein (AID 1183); details: small-molecule microarray binding, fluorescence 635 nm; higher = more signal
[12] = Plasmodium falciparum growth inhibition, primary screen, strain 3D7, DAPI fluorescence, 100 nL (AID 1184);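 also: parasites grown inside human red blood cells in medium with human serum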; details: P. falciparum 3D7 growth, 3 d, higher = more signal
[13] = target: Homeobox protein Hox-A13 (Mus musculus) (UniProt Q62424); assay: inhibitors of HoxA13-DNA binding, primary screen, biochemical, fluorescence polarization, labeled oligonucleotide (AID 1185); details: 15 min, higher = more signal, called active from +8 up or from −8 down
Chain of Homeobox protein Hox-A13 (Mus musculus) (Q62424 whole entry, looked up): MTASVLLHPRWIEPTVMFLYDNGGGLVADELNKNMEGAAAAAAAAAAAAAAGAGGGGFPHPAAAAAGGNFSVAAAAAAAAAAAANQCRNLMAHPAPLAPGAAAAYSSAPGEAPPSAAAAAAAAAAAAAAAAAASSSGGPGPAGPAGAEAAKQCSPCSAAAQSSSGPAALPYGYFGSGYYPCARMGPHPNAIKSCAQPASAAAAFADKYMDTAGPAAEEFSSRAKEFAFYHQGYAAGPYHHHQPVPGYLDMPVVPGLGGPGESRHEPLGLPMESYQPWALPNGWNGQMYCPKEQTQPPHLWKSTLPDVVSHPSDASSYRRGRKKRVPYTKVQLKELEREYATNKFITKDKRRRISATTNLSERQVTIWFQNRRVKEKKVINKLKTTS

[14] = inhibitors of hydroxyurea-induced Chk1 phosphorylation, primary screen, imaging, HeLa, phospho-Chk1 antibody, percent positive cells (AID 1186); details: hydroxyurea-induced phospho-Chk1 immunofluorescence imaging, higher = more signal
[15] = inhibitors of hydroxyurea-induced Chk1 phosphorylation, primary screen, imaging, HeLa, phospho-Chk1 nuclear intensity (AID 1187); details: hydroxyurea-induced phospho-Chk1 immunofluorescence imaging, higher = more signal

SMILES	z-score [1]	z-score [2]	z-score [3]	composite z-score [4]	z-score [5]	z-score [6]	z-score [7]	z-score [8]	z-score [9]	composite z-score [10]	composite z-score [11]	composite z-score (XIP peptide (Xip251-270))	z-score [12]	z-score [13]	z-score [14]	z-score [15]
CC(C)C[C@@H]1NC(=O)[C@H]2C[C@@H](C(=O)NCCCCCCN)[C@@H](c3ccc(O)cc3)N2C1=O	-0.632	-0.134 (inactive)	-0.403 (inactive)	0.0444 (inactive)	-0.226 (inactive)	-0.459 (inactive)	-0.396 (inactive)	-0.975 (inactive)	-0.299	-0.338	1.43 (inactive)	0.776	-0.108	-2.64 (inactive)	0.273 (inactive)	-0.265 (inactive)
CC[C@@H]1C=C(C(=O)O)[C@H](c2ccco2)N1S(=O)(=O)c1ccc(C)cc1	-0.456	0.538 (inactive)	-0.283 (inactive)	0.267 (inactive)	0.449 (inactive)	-0.0109 (inactive)	-0.721 (inactive)	0.34 (inactive)	-0.88	0.124	3.88 (inactive)	-0.265	-0.761	-4.78 (inactive)	0.186 (inactive)	0.162 (inactive)
COc1ccc([C@H]2OC[C@@H]3CC4(CC=CC4)C(=O)N32)cc1	-0.876	-0.897 (inactive)	0.305 (inactive)	-0.177 (inactive)	-0.0634 (inactive)	0.504 (inactive)	-0.632 (inactive)	-0.688 (inactive)	0.012	-0.0118	-0.302 (inactive)	0.345	0.301	-0.0645 (inactive)	0.0257 (inactive)	-0.452 (inactive)
COC(=O)[C@@]1(Cc2ccc(OC)cc2)[C@H]2c3cc(C(=O)N4CCCC4)n(Cc4ccc(OC)c(OC)c4)c3C[C@H]2CN1C(=O)c1ccccc1	0.277	1.66 (inactive)	-0.994 (inactive)	-0.245 (inactive)	0.259 (inactive)	0.744 (inactive)	-0.333 (inactive)	-0.888 (inactive)	-0.636	-0.0541	1.27 (inactive)	0.653	-1.65	-4.91 (inactive)	0.666 (inactive)	0.699 (inactive)
CC(C)(C)OC(=O)CC[C@@]12N=C(c3ccc(OCCCO)cc3)O[C@@H]1c1ccccc1N(CCS(=O)(=O)c1ccccc1)C2=O	-0.223	0.508 (inactive)	-1.95 (inactive)	-0.298 (inactive)	0.218 (inactive)	1.44 (inactive)	1.25 (inactive)	1.56 (inactive)	-0.835	0.0801	-0.204 (inactive)	0.569	-1.7	-3.42 (inactive)	-0.739 (inactive)	-0.767 (inactive)
C=CCOC(=O)[C@H]1[C@@H]2C(=O)O[C@@H](c3ccccc3)[C@@H](c3ccccc3)N2[C@@H](c2ccc(OCCOC(=O)[C@@H]3C[C@@H]4C(=O)N[C@@H](CCCCN(C)C)C(=O)N4[C@@H]3c3ccc(O)cc3)cc2)[C@]12C(=O)Nc1ccc(I)cc12	-0.513	-1.17 (inactive)	-1.06 (inactive)	-1.71 (inactive)	1.26 (inactive)	1.65 (inactive)	-0.619 (inactive)	0.767 (inactive)	-1.18	-0.0749	1.74 (inactive)	0.805	-0.174	6.34 (inactive)	0.936 (inactive)	0.679 (inactive)
CCOC(=O)[C@H]1CC=C2CC1C(=O)N1CCC[C@@H]1[C@@H]2O[Si](C)(C)C(C)(C)C (stereo partly drawn)	0.706	-14.4 (active)	0.425 (inactive)	-0.458 (inactive)	0.543 (inactive)	-0.335 (inactive)	0.665 (inactive)	-0.17 (inactive)	1.04	-0.167	-0.473 (inactive)	-0.216	-0.575	-5.97 (inactive)	-0.696 (inactive)	-0.559 (inactive)
COCCOC(=O)N1C(=O)[C@@]2(c3cc(C#CC4=CCCCC4)ccc31)[C@H](C(=O)Nc1nc3ccccc3s1)[C@H]1C(=O)O[C@H](c3ccccc3)[C@H](c3ccccc3)N1[C@@H]2c1ccc(OCCO)cc1	0.366	1.05 (inactive)	0.295 (inactive)	0.0498 (inactive)	4.33 (inactive)	2.51 (inactive)	-1.26 (inactive)	-2.09 (inactive)	-0.0984	-0.106	-0.555 (inactive)	0.467	-1.52	3.78 (inactive)	-0.0093 (inactive)	0.303 (inactive)
[N-]=[N+]=NCc1ccccc1C[C@]1(C(=O)N2CCOCC2)N=C(c2ccc(OCCCO)cc2)O[C@H]1c1ccccc1N=[N+]=[N-]	0.168	-1.05 (inactive)	-1.21 (inactive)	0.152 (inactive)	-0.357 (inactive)	-0.405 (inactive)	1.14 (inactive)	0.957 (inactive)	-1.61	-0.113	0.141 (inactive)	0.229	-2.6	-2.96 (inactive)	-0.551 (inactive)	-0.635 (inactive)
Cc1ccc(S[C@]2(C(=O)NCC(F)(F)F)CC(=O)N(C(C)C)[C@@H]2c2ccc(CO)cc2I)cc1	-0.185	-1.52 (inactive)	-0.881 (inactive)	0.436 (inactive)	0.786 (inactive)	0.701 (inactive)	0.0212 (inactive)	-0.105 (inactive)	-2.05	-0.0013	-0.268 (inactive)	-0.467	-0.181	-2.7 (inactive)	0.295 (inactive)	0.84 (inactive)
COc1ccc(CCNC(=O)[C@@]2(C)c3ccccc3C(=O)N(Cc3cc(F)cc(C(F)(F)F)c3)[C@H]2c2ccc(CO)cc2)cc1	-0.469	-0.513 (inactive)	1.02 (inactive)	0.917 (inactive)	0.593 (inactive)	1.1 (inactive)	0.568 (inactive)	0.453 (inactive)	0.652	0.003	0.17 (inactive)	0.464	-1.49	-4.2 (inactive)	0.027 (inactive)	0.116 (inactive)
CC(C)C(=C=CC[C@@H](O)c1ccccc1OCCO)CCO	0.61	-13 (active)	0.11 (inactive)	-5.28 (inactive)	-0.0828 (inactive)	0.413 (inactive)	0.272 (inactive)	0.123 (inactive)	1.28	-0.318	0.305 (inactive)	-0.161	-0.637	-2.91 (inactive)	-0.306 (inactive)	0.231 (inactive)
NCCCCCNC(=O)[C@@H]1C[C@@H]2C(=O)NCC(=O)N2[C@@H]1c1ccc(O)cc1	0.0154	-0.54 (inactive)	0.236 (inactive)	-1.28 (inactive)	0.227 (inactive)	0.225 (inactive)	0.121 (inactive)	0.654 (inactive)	-0.9	0.348	0.715 (inactive)	0.416	0.112	-1.06 (inactive)	-0.44 (inactive)	-0.316 (inactive)
